Here are results for 40 molecules from PubChem BioAssay (NCI).

About 79,000 compounds went through this panel and 15% of them were active in at least one assay; those are over-represented in the sample as a whole. A number with no mark means an inactive call. The source made the active and inactive calls. Cut-off read from the data, not from the text of the source: active = growth inhibition above about 70%; inactive = the rest.

A short description of this assay: NCI Yeast Anticancer Drug Screen. Data for the sgs1 mgt1 strain (AID 161).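 Note: 0% = growth of cultures given vehicle only.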 The following applies: S. cerevisiae sgs1 mgt1 strain, at 50.0 µM, stronger effect = higher value. The method, boiled down: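 Growth of a repair-deficient yeast mutant was monitored after compound treatment and expressed as inhibition relative to vehicle-treated cultures.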
With `CCCC(C)(COC(N)=O)COC(=O)NC1CC1` (stereo not given), the growth inhibition is 36.3%.

Turning to `O=C(O)C(CSC(c1ccccc1)c1ccccc1)NC(=O)C(c1ccccc1)c1ccccc1` (stereo not given), the growth inhibition was 69.8%.

For `CC1=CC2CC(C)=C(CC[C@]3(C)CC[C@H]([C@@H](C)C(=O)O)OO3)C(C)(C)C2CC1` (stereo not given in full), the growth inhibition is 93% (active).

Regarding `O=[N+]([O-])/C=C/c1c(Cl)cccc1Cl`, the growth inhibition is 99.3% (active).

`O=[n+]1c2ccccc2n([O-])c2ccccc21.[Cl][Cu][Cl]`: the growth inhibition was 99.2% (active).

For `CC(=O)C(CN1CCOCC1)C(c1ccccc1)c1c(O)c2ccccc2oc1=O` (stereo not given), the growth inhibition was 9.4%.

As for `CC(C)c1oc(=O)cc2c1C(O)C1OC(=O)C3(C)C(O)C4OC4C2(C)C13` (stereo not given), the growth inhibition was 25.1%.

In the case of `C#CCN1C(=O)N(CC#C)C(=O)C(CC#C)(C(CC=C)c2ccccc2)C1=O` (stereo not given), the growth inhibition is 66.5%.

On to `COC(=O)C1c2c(C)cc3n2C(C=CC3)C1C(=O)OC` (stereo not given), for which the growth inhibition was 4.95%.

On to `[Cl][Hg][c]1ccc(Cl)s1`, for which the growth inhibition was 99% (active).

`N#CC(Cl)(Cl)CCl`: the growth inhibition was -9%.

Regarding `O=C1CCC(=O)N1SC(Cl)(Cl)Cl`, the growth inhibition was 99.7% (active).

As to `CCCC(=O)O.CCCC(=O)O.CCCC(=O)O.CCCC(=O)O.[Rh].[Rh]`, the growth inhibition was 30.1%.

Turning to `CC(CCC/C=C/CCCN(C)C(=N)N)CC(C)C1OC(=O)C(C)C(O)/C=C/C(C)C(O)C(C)C(O)C(C)C(O)CCCC(O)CC2(O)OC(CC(OC(=O)CC(=O)O)CC(O)CC(O)C(C)C(O)/C=C/C=C/C1C)CC(O)C2O` (stereo not given), the growth inhibition was 93.6% (active).

With `OC(CN(CCCl)CCCl)C(O)C(O)C(O)CN(CCCl)CCCl` (stereo not given), the growth inhibition is 30.2%.

In the case of `O=[N+]([O-])c1ccc(CS(=O)(=O)C(Cl)Cl)o1`, the growth inhibition is 87.9% (active).

Regarding `CC(C)c1cc([N+](=O)[O-])cc([N+](=O)[O-])c1O`, the growth inhibition was 86.1% (active).

As for `O=P(c1cccc(C(F)(F)F)c1)(c1cccc(C(F)(F)F)c1)c1cccc(C(F)(F)F)c1.O=P(c1cccc(C(F)(F)F)c1)(c1cccc(C(F)(F)F)c1)c1cccc(C(F)(F)F)c1.[Cl][Sn]([Cl])([Cl])[Cl]`, the growth inhibition was -5.9%.

For `COc1cc(N(CC(C)Br)CC(C)Br)ccc1N=Nc1ccccc1C(=O)O` (stereo not given), the growth inhibition is 32.4%.

As to `C(=P(c1ccccc1)(c1ccccc1)c1ccccc1)[P+](c1ccccc1)(c1ccccc1)c1ccccc1.[Cl][Fe]([Cl])([Cl])[Br]`, the growth inhibition was 99.5% (active).

`COc1ccc2c(c1)CCC(N1CCCC(=O)C1)C2` (stereo not given): the growth inhibition was 66%.

Turning to `C1CCNCC1.O=C([CH-]C(=O)C(F)(F)F)c1ccc2c(c1)C(=O)c1ccccc1-2.O=C([CH-]C(=O)C(F)(F)F)c1ccc2c(c1)C(=O)c1ccccc1-2.O=C([CH-]C(=O)C(F)(F)F)c1ccc2c(c1)C(=O)c1ccccc1-2.O=C([CH-]C(=O)C(F)(F)F)c1ccc2c(c1)C(=O)c1ccccc1-2.[Eu+3]`, the growth inhibition was 52.2%.

`O=C1C(=O)C(Br)(Br)C(Br)=C1Br`: the growth inhibition was 95% (active).

Consider `CN(C)C(=S)Nc1nnc(NC23CC4CC(CC(C4)C2)C3)s1`, for which the growth inhibition is 97.8% (active).

As to `C[CH2][Hg]`, the growth inhibition was 57.1%.

With `c1cc2n[pH]nc2cn1` (stereo not given), the growth inhibition was 21.2%.

`CCC[CH2][Sn]1([CH2]CCC)[O]CC(Cc2ccccc2)[O]1` (stereo not given): the growth inhibition is 86.9% (active).

Regarding `Clc1ccccc1C#[C][Hg][C]#Cc1ccccc1Cl`, the growth inhibition is 19.9%.

As for `CC12CCC3C(CC=C4CC(SC(=N)N)CCC43C)C1CCC2=O` (stereo not given), the growth inhibition was 75.5% (active).

`COc1ccccc1/C=C/[N+](=O)[O-]`: the growth inhibition was 99.2% (active).

For the molecule `ClC(CN1CCCCC1)C(Cl)c1ccccc1` (stereo not given), the growth inhibition was 62%.

In the case of `CCC[CH2][Sn]1([CH2]CCC)[O]CC(CN2CCCCC2)[O]1` (stereo not given), the growth inhibition is 82.8% (active).

With `COC1OC(CO)C(O)C(O)[CH]1[Hg][Cl]` (stereo not given), the growth inhibition was 99% (active).

Regarding `ClC1=C(Cl)C2(Cl)C(Cl)CC1(Cl)C2(Cl)Cl` (stereo not given), the growth inhibition is 68.5%.

For the molecule `[Hg][c]1ccccc1`, the growth inhibition was 99.5% (active).

Take `O=[N+]([O-])c1cccc(SC(Cl)(Cl)Cl)c1`: the growth inhibition was 99.1% (active).

On to `CC1=C(O)C(=O)C=C2C1=CC=C1[C@@]2(C)CC[C@@]2(C)[C@@H]3C[C@](C)(C(=O)O)CC[C@]3(C)CC[C@]12C`, for which the growth inhibition was 93.6% (active).

As for `CCC[CH2][Sn]1([CH2]CCC)[O]C2C(O)OC(CO)C(O)C2[O]1` (stereo not given), the growth inhibition was 99% (active).

Consider `O=[As]c1ccccc1O` (stereo not given), for which the growth inhibition is 90.3% (active).

Take `CC[PH+](CC)CC.[Cl][Au]`: the growth inhibition was 91.3% (active).
